Data as given in PubChem BioAssay AID463117 (University of Pittsburgh Molecular Library Screening Center, 2010).
The list shows a part of the results. Calls of active or inactive are those of the source.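 How the source made its calls: active means mean protection from necroptosis of at least 50% over duplicate tests; inactive means mean protection below 50%.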

assay: rescue of L929 cells from caspase-blocker death – duplicate runs, confirmation (AID 463117); conditions: L929 zVAD-induced necroptosis rescue, ATP luminescence, 24 h; at 10 µM; stronger effect = higher value;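 further: 0% = cells with zVAD alone and 100% = vehicle cells without zVAD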

**Q.** With `Oc1ccc(-c2onc3ccc(Cl)cc23)cc1` as the compound, how does the activation (protection from necroptosis) read?
**A.** Its activation (protection from necroptosis) is 11.4% (inactive).

**Q.** With `COc1ccc(-c2csc(Nc3ccc(O)cc3)n2)cc1` as the compound, how does the activation (protection from necroptosis) read?
**A.** The activation (protection from necroptosis) was 30.2% (inactive).

**Q.** With `CCn1c(SCCC(C)C)nnc1-c1c[nH]c2ccccc12` as the compound, how does the activation (protection from necroptosis) read?
**A.** The activation (protection from necroptosis) was 2.15% (inactive).

**Q.** With `CC(=O)Nc1cccc(-c2cnc3ccccc3n2)c1` as the compound, how does the activation (protection from necroptosis) read?
**A.** The activation (protection from necroptosis) was 1.04% (inactive).

**Q.** For `COc1ccc(-n2cnc3cc(C(=O)NC4CCCC4)ccc32)cc1`, which activation (protection from necroptosis) is on record?
**A.** The activation (protection from necroptosis) was 62% (active).

**Q.** For `COc1ccc(-n2cnc3cc(NCc4ccco4)ccc32)cc1`, which activation (protection from necroptosis) is on record?
**A.** Its activation (protection from necroptosis) is 52.9% (active).

**Q.** Which activation (protection from necroptosis) does the source give for `COc1cc(/C=N/Nc2nc3ccccc3s2)ccc1O` here?
**A.** The activation (protection from necroptosis) was 75.3% (active).

**Q.** With `COc1ccc2nc(NC(=O)NC3CCCCC3)sc2c1` as the compound, how does the activation (protection from necroptosis) read?
**A.** The activation (protection from necroptosis) was 37.5% (inactive).

**Q.** Which activation (protection from necroptosis) does the source give for `CC(=O)Nc1ccc(NC(=S)NC(=O)/C=C/c2ccccc2)cc1` here?
**A.** Its activation (protection from necroptosis) is -0.0785% (inactive).

**Q.** With `OCCCNc1nccc(-c2cc(Nc3cccc(Cl)c3)ncn2)n1` as the compound, how does the activation (protection from necroptosis) read?
**A.** Its activation (protection from necroptosis) is 102% (active).

**Q.** With `CC(=O)c1ccc(S(=O)(=O)N2CCN(C(=O)/C=C/c3ccc4ccccc4n3)CC2)cc1` as the compound, how does the activation (protection from necroptosis) read?
**A.** Its activation (protection from necroptosis) is 2.81% (inactive).

**Q.** For `Cc1ccc(NC(=O)NC2CCCCC2)cc1S(=O)(=O)N1CCOCC1`, which activation (protection from necroptosis) is on record?
**A.** Its activation (protection from necroptosis) is 2.38% (inactive).

**Q.** With `CCn1c(SCC(=O)Nc2nc3ccc(OC)cc3s2)nnc1-c1ccoc1C` as the compound, how does the activation (protection from necroptosis) read?
**A.** The activation (protection from necroptosis) was 1.15% (inactive).

**Q.** For `Cn1ccc(NC(=O)Nc2ccc(Cl)cc2)n1`, which activation (protection from necroptosis) is on record?
**A.** Its activation (protection from necroptosis) is 28.3% (inactive).

**Q.** Which activation (protection from necroptosis) does the source give for `Cc1cc(NC(=O)c2cnn3cccnc23)n(-c2ccccc2)n1` here?
**A.** The activation (protection from necroptosis) was 21.5% (inactive).

**Q.** For `Oc1ccc(/C=N/Nc2ccc(C(F)(F)F)cn2)cc1O`, which activation (protection from necroptosis) is on record?
**A.** The activation (protection from necroptosis) was 83.8% (active).

**Q.** With `Cc1[nH]c(=O)c(C(=O)/C=C/c2ccccc2)c2c1CCCC2` as the compound, how does the activation (protection from necroptosis) read?
**A.** Its activation (protection from necroptosis) is 1.29% (inactive).
